Source: PubChem BioAssay
Sfp PPTase inh = inhibitors of Bacillus subtilis Sfp phosphopantetheinyl transferase. Biochemical Sfp PPTase activity, qHTS. Q9F4F7. AID 1490. Potency, µM, for inactives: largest response in the series, negative = inhibition, actives largely listed as inhibitors. 310,000 compounds, 3.5% hits;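 further: the enzyme is Sfp with the accession as filed and its product quenches rhodamine fluorescence; 0% = enzyme reaction without inhibitor and -100% = no enzyme wells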
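Fluorescence-quenching assay: 15 nM Sfp-PPTase preincubated 15 min at room temperature with compound, then 5 uM rhodamine-CoA and 12.5 uM BHQ-2-labelled YbbR peptide added. Fluorescence (ex 525/em 598 nm) read at start and after 30 min; difference gives rate.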
PLK1 PBD block = blocks phosphopeptide binding to human PLK1 polo-box domain | Plk1 PBD binding of FITC phosphopeptide, fluorescence polarization | Potency, µM, without a hit: max response, negative = inhibition, most hits filed as inhibitors | 360,000 compounds, 2.8% hits | AID 720504; further: series mostly up to about 57 µM; nearly all actives have a fitted effect of over 65% in size
TrxR1 substrate = substrates of rat thioredoxin reductase 1; O89049; purified TrxR1 substrate turnover, NADPH consumption readout; Potency, µM (series often up to 114 µM), for inactives: at the top dose activity change, negative = substrate turnover; 390,000 compounds, 0.01% hits; further: nearly all actives have a fitted effect of over 50% in size
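Rat TrxR1, dispensed at 90 nM, was prereduced with 400 uM NADPH (final) for 5 min at ~22 deg C, then incubated with compound 15 min before 400 uM selenite. A first-read NADPH fluorescence drop versus no-compound background flagged substrates.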
rTrxR1 inhibitor = rat TrxR1 inhibition; O89049; recombinant rTrxR1, NADPH fluorescence consumption, selenite substrate; Potency, µM (highest dose often 114 µM), without a hit: at the highest dose activity change, negative = inhibition, hits mostly inhibitors; 390,000 compounds, 1% hits; AID 588453; further: nearly all actives have a fitted effect of over 65% in size
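Rat TrxR1 (90 nM in the dispensed reagent) was pre-reduced with 400 uM NADPH for 5 min at room temperature, then incubated with compound for 15 min. After 400 uM selenite was added, NADPH fluorescence (Ex 340/Em 450 nm) was followed for 8 min.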
IDH1 R132H inh = inhibitors of human mutant IDH1 R132H; IDH1-R132H enzyme, NADPH consumption, diaphorase/resazurin fluorescence; O75874; 390,000 compounds, 0.093% hits; Potency, µM (highest dose often 76.6 µM), inactives show top-dose activity change, negative = inhibition, usual class: inhibitors; AID 602179; further: nearly all actives have a fitted effect of over 65% in size
Target sequence (O75874 whole entry R132H, stated change not applied): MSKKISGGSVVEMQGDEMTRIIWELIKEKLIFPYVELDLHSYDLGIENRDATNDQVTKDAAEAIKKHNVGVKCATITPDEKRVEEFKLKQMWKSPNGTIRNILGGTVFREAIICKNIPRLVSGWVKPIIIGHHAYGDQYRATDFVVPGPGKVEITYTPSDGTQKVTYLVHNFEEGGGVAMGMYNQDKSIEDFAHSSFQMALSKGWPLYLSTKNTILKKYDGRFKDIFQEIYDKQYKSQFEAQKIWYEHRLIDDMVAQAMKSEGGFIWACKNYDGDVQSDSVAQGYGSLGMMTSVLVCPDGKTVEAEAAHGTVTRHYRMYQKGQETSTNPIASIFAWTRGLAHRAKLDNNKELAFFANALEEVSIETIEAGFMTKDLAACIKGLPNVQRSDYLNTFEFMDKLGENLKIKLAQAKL
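IDH1-R132H (0.5 ug/mL) preincubated 30 min with compound, then NADPH (0.016 mM) and alpha-KG (2 mM) added; 80 min at RT, pH 7.5. Remaining NADPH coupled via diaphorase/resazurin to fluorescence (540/590 nm); concentration-response curves normalized to no-enzyme control.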
VDR inhibitor = blocks the human vitamin D receptor; 400,000 compounds, 0.93% hits; P11473; Potency, µM, without a hit: max response, negative = inhibition, most hits filed as inhibitors; AID 504847; VDR-SRC2-3 peptide fluorescence polarization, 2 h
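Fluorescence polarization assay measuring small-molecule disruption of VDR binding to the coregulator peptide SRC2-3. Compounds were pin-transferred (23 nl) into the reagent mix and incubated 2 h at room temperature before reading.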
Starred values were filed as active, the others as inactive; [ ] = dose if it differs, or a comment. In the library only some 5.2% were active in any assay of this set; here they are far more common. The call rests on the fitted dose curve; in most records, active means well fitted curve in the direction sought with a large enough effect; inconclusive means small, poorly fitted or top-dose-only effect, or another doubt; inactive means no such curve, though single readings can be large; an effect the other way counts as inactive or inconclusive. Unless noted, on the % scale 0 is the no-effect control and ±100 the full control effect; potency means the concentration at half of the fitted maximal effect.

Screening O=C(Nc1cc(S(=O)(=O)Nc2ccc(Cl)cc2)ccc1N1CCCCC1)c1ccc(F)cc1 returned Sfp PPTase inh 14.1µM*, PLK1 PBD block 11.9µM*, TrxR1 substrate -5.5%, rTrxR1 inhibitor -13.8%, IDH1 R132H inh 5.1% and VDR inhibitor inconclusive.
For c1ccc(C2=NNC(c3ccccn3)=NN2)nc1 the results were Sfp PPTase inh 12.6µM*, PLK1 PBD block -1.2%, TrxR1 substrate -8.9%, rTrxR1 inhibitor -35.3%, IDH1 R132H inh 15.5% and VDR inhibitor 7.0%.
CC1CN(C(=O)N2CCC(C(=O)NCc3cccs3)CC2)c2cc(Cl)ccc2O1 (stereo not drawn) was read as TrxR1 substrate 7.0%, rTrxR1 inhibitor 23.9%, IDH1 R132H inh -6.2% and VDR inhibitor 3.4%.
NC(=S)N/N=C1\c2ccccc2-c2c(C(=O)O)cccc21 was read as Sfp PPTase inh 79.4µM*, PLK1 PBD block inconclusive, TrxR1 substrate -9.9%, rTrxR1 inhibitor -3.6%, IDH1 R132H inh 8.9% and VDR inhibitor -23.0%.
CC1CCCC(C)N1/N=C/c1ccccc1F (stereo not drawn) was read as Sfp PPTase inh 50.1µM*, PLK1 PBD block -2.6%, TrxR1 substrate 11.5%[57.1 µM], rTrxR1 inhibitor 15.8%[57.1 µM], IDH1 R132H inh -11.3% and VDR inhibitor -24.4%.
For CCOC(=O)C(=NCC1CCCO1)NNc1ccccc1Cl (stereo not drawn) the results were Sfp PPTase inh -7.6%, PLK1 PBD block -12.8%, TrxR1 substrate -2.5%, rTrxR1 inhibitor 8.9%, IDH1 R132H inh 18.5% and VDR inhibitor -10.8%.
COCCNC(=O)CCc1ccc(S(=O)(=O)Nc2ccc(C)cc2)cc1 was read as Sfp PPTase inh 79.4µM*, PLK1 PBD block -18.2%, TrxR1 substrate -12.3%, rTrxR1 inhibitor 5.5%, IDH1 R132H inh 2.9% and VDR inhibitor -12.8%.
CC(=O)c1ccc(N2CCN(C(=O)C3CCN(S(=O)(=O)c4ccc(F)cc4)CC3)CC2)cc1 was read as PLK1 PBD block 0.4%, TrxR1 substrate -0.4%, rTrxR1 inhibitor 12.8%, IDH1 R132H inh 9.2% and VDR inhibitor 10.5%.
`O=C(Nc1ccc(F)cc1)Nc1ccc(Cl)cn1` gave Sfp PPTase inh 21.4%, PLK1 PBD block -2.3%, TrxR1 substrate 10.7%, rTrxR1 inhibitor 25.3%, IDH1 R132H inh 0.4% and VDR inhibitor 2.6%.
Screening C#CCOc1c(Br)cc(/C=C2/C(=O)ON=C2C)cc1OCC returned Sfp PPTase inh -68.1%, PLK1 PBD block 4.23µM*, TrxR1 substrate -1.8%, rTrxR1 inhibitor inconclusive, IDH1 R132H inh -3.1% and VDR inhibitor inconclusive.
Screening COc1cccc(C2C(C(=O)/C=C/c3ccco3)=C(O)C(=O)N2CCN2CCOCC2)c1 (stereo not drawn) returned Sfp PPTase inh inconclusive, PLK1 PBD block -5.8%, TrxR1 substrate -3.3%, rTrxR1 inhibitor 10µM*, IDH1 R132H inh 17.9% and VDR inhibitor 24.4%.
`Cc1ccc2oc(C(=O)Nc3nc(-c4ccc(F)cc4)ns3)c(C)c2c1` gave TrxR1 substrate 1.9%, rTrxR1 inhibitor 25.7%, IDH1 R132H inh 2.2% and VDR inhibitor 10.3%.
COCCNC(=S)Nc1ccc(N2CCOCC2)c(S(=O)(=O)Nc2ccc(Cl)cc2)c1 was read as PLK1 PBD block 2.38µM* and IDH1 R132H inh -9.9%.
For O=C(NCc1ccc(F)cc1)c1cc(C2CCCCN2C(=O)CCCc2ccccc2)on1 (stereo not drawn) the results were PLK1 PBD block 3.0%.
Cc1ccsc1/C=N/N=C/c1sccc1C was read as Sfp PPTase inh -7.6%, PLK1 PBD block -3.1%, TrxR1 substrate 8.6%[2.29 µM], rTrxR1 inhibitor 37.0%, IDH1 R132H inh -0.2% and VDR inhibitor 8.6%.
For Oc1ccc(N=Nc2ccc3c(c2)OCCO3)c2cccnc12 the results were Sfp PPTase inh -12.8%, PLK1 PBD block 26.7µM*, TrxR1 substrate -15.1%[57.1 µM], rTrxR1 inhibitor 11.7%[57.1 µM], IDH1 R132H inh 14.9% and VDR inhibitor 1.7%.
`CCC(C)n1c(=O)c2sccc2n2c(CCCC(=O)Nc3ccc(F)cc3)nnc12` (stereo not drawn) gave TrxR1 substrate -1.9%, rTrxR1 inhibitor 17.7%, IDH1 R132H inh 31.8% and VDR inhibitor 2.5%.
`Cc1nnc(N/N=C/c2cccc(OCc3ccc(Cl)c(Cl)c3)c2)n1N` gave Sfp PPTase inh 70.8µM*, PLK1 PBD block -10.1%, TrxR1 substrate -18.2%, rTrxR1 inhibitor -4.2%, IDH1 R132H inh 22.7% and VDR inhibitor inconclusive.
Screening Cc1ccc([C@H]2C(C(=O)O)=C[C@@H](CC3CCCC3)N2S(=O)(=O)c2ccc(C)cc2)cc1 returned PLK1 PBD block -25.0%, TrxR1 substrate -4.5%, rTrxR1 inhibitor 3.1%, IDH1 R132H inh 0.0% and VDR inhibitor -15.1%.
Screening Cc1c(C(=O)NC(=S)Nc2ccc3c4c(cccc24)CC3)cccc1[N+](=O)[O-] returned Sfp PPTase inh 14.0%, PLK1 PBD block -21.4%, TrxR1 substrate 13.7%[57.1 µM], rTrxR1 inhibitor 22.0%[57.1 µM], IDH1 R132H inh -2.2% and VDR inhibitor -4.4%.
For O=C(CSc1n[nH]c(-c2ccncc2)n1)c1ccccc1 the results were Sfp PPTase inh 7.6%, PLK1 PBD block -7.5%, TrxR1 substrate -5.6%, rTrxR1 inhibitor 14.3%, IDH1 R132H inh 1.8% and VDR inhibitor -4.7%.
For Cc1cc(Br)c2nc(-c3ccccc3)c(Cc3cccc(Cl)c3)n2c1 the results were PLK1 PBD block 12.2%.
Screening CCc1ccc(C2=NNC(=Nc3cccc(S(=O)(=O)N(C)C)c3)SC2)cc1 returned Sfp PPTase inh 70.8µM*, PLK1 PBD block -3.5%, TrxR1 substrate -7.8%, rTrxR1 inhibitor 0.1%, IDH1 R132H inh -8.6% and VDR inhibitor -1.1%.
For CCC(=O)Oc1c(Sc2ccc(Cl)cc2)c(C)nn1-c1ccccc1 the results were TrxR1 substrate -11.2%, rTrxR1 inhibitor 40.7%, IDH1 R132H inh 20.1% and VDR inhibitor 79.4µM*.
CCCSC1=N/C(=C\c2ccc([N+](=O)[O-])o2)C(=O)S1 was read as Sfp PPTase inh 39.8µM*, PLK1 PBD block 7.52µM*, TrxR1 substrate 5.7%[57.1 µM], rTrxR1 inhibitor -43.1%, IDH1 R132H inh 1.9% and VDR inhibitor 79.4µM*.
`COc1ccc(N2CCN(C(=O)c3ccc(Cn4c(=S)[nH]c5ccc(N6CCOCC6)cc5c4=O)cc3)CC2)cc1` gave Sfp PPTase inh 70.8µM*, PLK1 PBD block -15.8%, TrxR1 substrate 7.4%[57.1 µM], rTrxR1 inhibitor 21.4%[57.1 µM], IDH1 R132H inh 1.6% and VDR inhibitor 10.6%.
`CCCCC(CC)COC(=O)CC(C(=O)OCC(CC)CCCC)S(=O)(=O)O` (stereo not drawn) gave Sfp PPTase inh -13.8% and VDR inhibitor 25.1µM*.
